The values below come from PubChem BioAssay (EPA / NIEHS).

Activity calls are given as the source filed them. Rule for the calls: active = hit-call score of the fitted dose curve at least 0.9, where 1 is the maximum; inactive = score below 0.9.

Common to all, as to details: mRNA level, 48 h; actives raise or lower the signal
Read-out in assay [1]: DNA damage-inducible transcript 3 (DDIT3), DDIT3 (gene 1649)
Briefly: LTEA_HepaRG_DDIT3: Life Technologies and Expression Analysis (LTEA) Assay for DNA damage-inducible transcript 3 (DDIT3) using HepaRG (AID 2283488). In outline: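 Eight-point concentration-response (100 uM highest, half-log dilutions) in HepaRG, 48 h, duplicate wells. Endpoint: qRT-PCR mRNA, normalized (ACTB, GAPDH, POLR2A), bidirectional fitting with DMSO as baseline.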

Read-out in assay [2]: Pro-epidermal growth factor (Homo sapiens) (UniProt P01133)
Briefly: LTEA_HepaRG_EGF: Life Technologies and Expression Analysis (LTEA) Assay for Epidermal growth factor (EGF) using HepaRG (AID 2283489). In outline: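 qRT-PCR readout of EGF transcript after 48 h chemical exposure of HepaRG cells; eight concentrations from 100 uM down in half-log steps, duplicate wells, 0.5% DMSO vehicle. Bidirectional curve fitting against DMSO baseline.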

Read-out in assay [3]: Early growth response protein 1 (EGR1) transcription factor, EGR1 (gene 1958)
Put plainly: LTEA_HepaRG_EGR1: Life Technologies and Expression Analysis (LTEA) Assay for Early growth response protein 1 (EGR1) transcription factor using HepaRG (AID 2283490). In outline: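 HepaRG, 48 h exposure, 8-pt half-log series from 100 uM, 0.5% DMSO vehicle; EGR1 transcript by TaqMan qRT-PCR (Fluidigm array), housekeeping-normalized; bidirectional fit relative to DMSO baseline.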

Read-out in assay [4]: Ezrin (EZR), EZR (gene 7430)
Put plainly: LTEA_HepaRG_EZR: Life Technologies and Expression Analysis (LTEA) Assay for Ezrin (EZR) using HepaRG (AID 2283491). In outline: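 Read-out is EZR transcript level by qRT-PCR, normalized to three housekeeping genes and fitted bidirectionally against the DMSO control. Human HepaRG cells received test chemicals for 48 h at eight half-log concentrations up to 100 uM in 0.5% DMSO.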

Read-out in assay [5]: Cytochrome P450 3A7 (Homo sapiens) (UniProt P24462)
Briefly: LTEA_HepaRG_CYP3A7: Life Technologies and Expression Analysis (LTEA) Assay for CYP3A7 using HepaRG (AID 2283492). The method in brief: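 CYP3A7 transcript levels were read by TaqMan qRT-PCR on Fluidigm arrays after 48 h chemical exposure of human HepaRG cells, with housekeeping-gene normalisation. Eight half-log concentrations up to 100 uM in 0.5% DMSO were tested in duplicate.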

Read-out in another assay: CYP3A5 (gene 1577)
Put plainly: LTEA_HepaRG_CYP3A5: Life Technologies and Expression Analysis (LTEA) Assay for CYP3A5 using HepaRG (AID 2283493). In outline:
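Readout was CYP3A5 mRNA by qRT-PCR. HepaRG cultures were exposed for 48 h in serum-free induction medium to chemicals at up to 100 uM, and responses were fitted in both directions relative to DMSO vehicle.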

Read-out in assay [6]: Fatty Acid-Binding Protein 1 (FABP1), FABP1 (gene 2168)
Put plainly: LTEA_HepaRG_FABP1: Life Technologies and Expression Analysis (LTEA) Assay for Fatty Acid-Binding Protein 1 (FABP1) using HepaRG (AID 2283494). In outline:
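qRT-PCR readout of FABP1 transcript (normalized to three housekeeping genes) after 48 h chemical exposure of HepaRG cells; eight concentrations, half-log steps, max 100 uM, 0.5% DMSO vehicle; gain or loss fitted relative to DMSO baseline.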

Read-out in assay [7]: Cytochrome P450 4A22 (Homo sapiens) (UniProt Q5TCH4)
Put plainly: LTEA_HepaRG_CYP4A22: Life Technologies and Expression Analysis (LTEA) Assay for Cytochrome P450 4A22 (CYP4A22) using HepaRG (AID 2283495). The method in brief:
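HepaRG, 48 h post-plating -> serum-free induction medium; dosed 48 h, duplicate, 8 conc. (100 uM top, half-log), 0.5% DMSO. Readout: CYP4A22 mRNA by qRT-PCR, ACTB/GAPDH/POLR2A normalization; gain/loss fit relative to DMSO.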

Read-out in assay [8]: Cytochrome P450 7A1 (Homo sapiens) (UniProt P22680)
Briefly: LTEA_HepaRG_CYP7A1: Life Technologies and Expression Analysis (LTEA) Assay for Cytochrome P450 7A1 (CYP7A1) using HepaRG (AID 2283496). In outline: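 Using 0.5% DMSO as vehicle and baseline, chemicals were tested in duplicate over an 8-point range from 100 uM on HepaRG cells for 48 h; qRT-PCR signals were normalised to ACTB, GAPDH and POLR2A.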

Read-out in assay [9]: Glutathione S-Transferase (GSTA2), GSTA2 (gene 2939)
Briefly: LTEA_HepaRG_GSTA2: Life Technologies and Expression Analysis (LTEA) Assay for Glutathione S-Transferase (GSTA2) using HepaRG (AID 2283497). The method in brief: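 qRT-PCR readout of GSTA2 transcript, normalized to three housekeeping genes, fitted bidirectionally against 0.5% DMSO baseline. Differentiated HepaRG cells received compound for 48 h at 8 concentrations (top 100 uM, half-log steps).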

Read-out in assay [10]: Glutamate-cysteine ligase catalytic (GCLC), GCLC (gene 2729)
Put plainly: LTEA_HepaRG_GCLC: Life Technologies and Expression Analysis (LTEA) Assay for Glutamate-cysteine ligase catalytic (GCLC) using HepaRG (AID 2283498). In outline: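 HepaRG, 48 h exposure, 8-pt half-log series from 100 uM, 0.5% DMSO vehicle; TaqMan qRT-PCR for GCLC mRNA, housekeeping-normalized; bidirectional curve fit vs DMSO baseline.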

Read-out in assay [11]: growth arrest and DNA damage 45 (GADD45G), GADD45G (gene 10912)
Put plainly: LTEA_HepaRG_GADD45G: Life Technologies and Expression Analysis (LTEA) Assay for growth arrest and DNA damage 45 (GADD45G) using HepaRG (AID 2283499). The method in brief: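 HepaRG, 48 h exposure, top 100 uM, half-log 8-point series, 0.5% DMSO vehicle, duplicates. Readout: GADD45G transcript by qRT-PCR (Fluidigm array), housekeeping-normalised (ACTB/GAPDH/POLR2A). Bidirectional curve fit vs DMSO baseline.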

Read-out in assay [12]: Glutamate-cysteine ligase regulatory (GCLM), GCLM (gene 2730)
Briefly: LTEA_HepaRG_GCLM: Life Technologies and Expression Analysis (LTEA) Assay for Glutamate-cysteine ligase regulatory (GCLM) using HepaRG (AID 2283500). In outline:
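In this multiplexed HepaRG gene-expression assay, GCLM mRNA change after 48 h treatment (8 concentrations, max 100 uM) was scored against DMSO by bidirectional curve fitting.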

Read-out in assay [13]: Glutathione S-transferase M3 (GSTM3), GSTM3 (gene 2947)
Briefly: LTEA_HepaRG_GSTM3: Life Technologies and Expression Analysis (LTEA) Assay for Glutathione S-transferase M3 (GSTM3) using HepaRG (AID 2283501). The method in brief: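 qRT-PCR read-out of GSTM3 transcript, normalized to three housekeeping genes, from human HepaRG cells after 48 h chemical exposure. Eight-point half-log series, top 100 uM, 0.5% DMSO vehicle; gain or loss fitted relative to DMSO baseline.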

Read-out in assay [14]: Hypoxia-inducible factor 1-alpha (Homo sapiens) (UniProt Q16665)
Put plainly: LTEA_HepaRG_HIF1A: Life Technologies and Expression Analysis (LTEA) Assay for Hypoxia-inducible factor 1 (HIF1A) Trancription factor using HepaRG (AID 2283503). The method in brief: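 Gain- or loss-of-signal HIF1A mRNA changes are fitted against a DMSO baseline. HepaRG cultures receive eight concentrations, highest 100 uM, for 48 h in serum-free induction medium with 0.5% DMSO.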

Read-out in assay [15]: 3-Hydroxy-3-Methylglutaryl-CoA Synthase 2 (HMGCS2), HMGCS2 (gene 3158)
Briefly: LTEA_HepaRG_HMGCS2: Life Technologies and Expression Analysis (LTEA) Assay for 3-Hydroxy-3-Methylglutaryl-CoA Synthase 2 (HMGCS2) using HepaRG (AID 2283504). The method in brief:
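qRT-PCR read-out of HMGCS2 transcript, normalised to three housekeeping genes, in HepaRG cells after 48 h chemical exposure. Eight-point curves from 100 uM, half-log dilutions, 0.5% DMSO vehicle; gain or loss fitted relative to DMSO baseline.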

Read-out in assay [16]: Insulin Like Growth Factor 1 (IGF1), IGF1 (gene 3479)
Briefly: LTEA_HepaRG_IGF1: Life Technologies and Expression Analysis (LTEA) Assay for Insulin Like Growth Factor 1 (IGF1) using HepaRG (AID 2283506). The method in brief:
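Endpoint: IGF1 mRNA change by qRT-PCR, housekeeping-normalized, fitted bidirectionally relative to 0.5% DMSO vehicle. Human HepaRG cells were treated 48 h in serum-free induction medium, eight half-log concentrations topping at 100 uM.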

Read-out in assay [17]: Intercellular Adhesion Molecule 1 (ICAM1), ICAM1 (gene 3383)
Briefly: LTEA_HepaRG_ICAM1: Life Technologies and Expression Analysis (LTEA) Assay for Intercellular Adhesion Molecule 1 (ICAM1) using HepaRG (AID 2283507). In outline: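 HepaRG, 48 h exposure, 8-pt half-log series from 100 uM, 0.5% DMSO vehicle, duplicates. Readout: TaqMan qRT-PCR mRNA, housekeeping-normalized (ACTB/GAPDH/POLR2A). Bidirectional curve fit vs DMSO baseline.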

Read-out in assay [18]: Heat shock 70 kDa protein 1 (HSPA1A), gene 3303
Put plainly: LTEA_HepaRG_HSPA1A: Life Technologies and Expression Analysis (LTEA) Assay for Heat shock 70 kDa protein 1 (HSPA1A) using HepaRG (AID 2283502). The method in brief:
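An oxidative-stress marker readout: HepaRG cells treated 48 h in duplicate with an eight-point series (highest 100 uM) had HSPA1A mRNA quantified by TaqMan qRT-PCR. Activity was fitted in both directions using 0.5% DMSO as baseline.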

Read-out in another assay: HGF (gene 3082)
Put plainly: LTEA_HepaRG_HGF: Life Technologies and Expression Analysis (LTEA) Assay for Hepatocyte Growth Facto (HGF) using HepaRG (AID 2283505). In outline:
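HepaRG, 48 h dosing, 8-pt half-log series from 100 uM in 0.5% DMSO, duplicates. Readout: TaqMan qRT-PCR of HGF mRNA, housekeeping-normalized; bidirectional curve fit vs DMSO baseline.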

Hypoxia-inducible factor 1-alpha (Homo sapiens), sequence (Q16665 whole entry, looked up): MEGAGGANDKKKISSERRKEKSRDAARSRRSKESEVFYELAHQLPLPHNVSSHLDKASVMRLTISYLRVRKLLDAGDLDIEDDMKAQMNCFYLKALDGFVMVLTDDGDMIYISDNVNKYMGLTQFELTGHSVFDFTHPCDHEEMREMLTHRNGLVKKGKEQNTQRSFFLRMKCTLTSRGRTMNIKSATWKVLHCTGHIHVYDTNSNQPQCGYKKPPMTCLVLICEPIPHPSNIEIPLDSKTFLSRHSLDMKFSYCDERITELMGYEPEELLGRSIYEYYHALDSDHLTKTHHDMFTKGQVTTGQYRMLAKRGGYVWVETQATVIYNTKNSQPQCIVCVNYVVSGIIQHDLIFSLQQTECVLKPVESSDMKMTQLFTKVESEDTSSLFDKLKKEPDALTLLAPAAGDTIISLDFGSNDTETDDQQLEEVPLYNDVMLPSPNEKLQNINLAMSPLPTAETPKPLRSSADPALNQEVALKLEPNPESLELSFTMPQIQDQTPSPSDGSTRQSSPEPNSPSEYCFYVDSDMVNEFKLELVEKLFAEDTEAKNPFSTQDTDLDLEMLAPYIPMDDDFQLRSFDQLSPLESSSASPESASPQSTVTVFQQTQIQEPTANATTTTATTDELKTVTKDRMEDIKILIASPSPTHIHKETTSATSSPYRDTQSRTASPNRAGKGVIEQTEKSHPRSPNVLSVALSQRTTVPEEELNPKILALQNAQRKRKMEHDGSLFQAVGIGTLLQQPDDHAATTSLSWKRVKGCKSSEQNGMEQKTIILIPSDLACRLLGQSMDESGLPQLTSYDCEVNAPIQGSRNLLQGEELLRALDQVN
Cytochrome P450 3A7 (Homo sapiens), sequence (P24462 whole entry, looked up): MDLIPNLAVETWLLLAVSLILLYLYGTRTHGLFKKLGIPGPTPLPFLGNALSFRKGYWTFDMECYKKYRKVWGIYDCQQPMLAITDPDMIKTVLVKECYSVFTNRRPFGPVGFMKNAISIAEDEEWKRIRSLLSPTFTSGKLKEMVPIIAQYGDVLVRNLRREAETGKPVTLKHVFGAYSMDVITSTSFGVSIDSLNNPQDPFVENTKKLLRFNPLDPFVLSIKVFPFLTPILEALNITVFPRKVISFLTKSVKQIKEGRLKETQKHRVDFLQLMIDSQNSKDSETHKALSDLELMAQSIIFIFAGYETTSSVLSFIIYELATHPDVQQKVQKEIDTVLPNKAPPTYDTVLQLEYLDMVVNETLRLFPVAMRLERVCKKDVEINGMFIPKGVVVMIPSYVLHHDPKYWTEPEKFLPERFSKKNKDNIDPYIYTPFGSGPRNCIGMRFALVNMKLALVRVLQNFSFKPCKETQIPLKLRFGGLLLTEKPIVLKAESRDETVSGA

Take `O=C(O)C(F)(F)C(F)(F)C(F)(F)C(F)(F)C(F)(F)C(F)(F)C(F)(F)C(F)(F)F`: the AC50 (in general, the midpoint of the concentration-response curve, whichever way the signal moves) in [1] was 77.9 µM (active); in [3] it was 83.4 µM (active); in assay [4] it was 77 µM (active); in assay [5], 89 µM (active); in assay [6], 81.1 µM (active); in assay [7] it was 90 µM (active). The AC50 in assay [8] was 86.7 µM (active); in assay [9], 86.8 µM (active); in assay [10] it was 75.3 µM (active); in assay [11], 85.6 µM (active); in assay [12], 77 µM (active); in [15], 80.4 µM (active). Also, the AC50 was 77 µM (active) in [16] and 78.7 µM (active) in assay [17]. Besides, the molecule was called inactive (in assay [2]; with CYP3A5 (gene 1577); in assay [13]; in [14]).

For the molecule `CC#Cc1cc(C)nc(Nc2ccccc2)n1`, the molecule was called inactive in [1], in [2], in assay [3], in assay [4], in [11] and in [18]. For the same molecule, the outcome in [14] and in assay [17] was inactive. For the same molecule, the AC50 in [5] was 41.6 µM (active); with CYP3A5 (gene 1577), 15.6 µM (active); in assay [6], 13.7 µM (active); in [7] it was 1.05 µM (active); in [8] it was 13.8 µM (active); in assay [9], 28 µM (active). Also, the AC50 in [10] was 32.8 µM (active); in assay [12], 50 µM (active); in [15] it was 32.5 µM (active); with HGF (gene 3082), 50 µM (active); in [16], 33.1 µM (active).

Turning to `ClC1=C(Cl)[C@]2(Cl)[C@@H]3[C@H]4C[C@H]([C@@H]5O[C@H]45)[C@@H]3[C@@]1(Cl)C2(Cl)Cl`, the AC50 in assay [1] is 50 µM (active); in [5], 2.94 µM (active); in [6], 1.86 µM (active); in assay [7], 32.5 µM (active); in assay [8], 17.4 µM (active); in assay [9], 32.6 µM (active). The values for the AC50 in [15], in [16] and in assay [17] were 30.5 µM (active), 5.52 µM (active) and 9.92 µM (active), respectively. For the same molecule, the result (in assay [2]; in assay [3]; in assay [4]; with CYP3A5 (gene 1577); in assay [10]; in [11]) was inactive. The call (in assay [12]; in assay [13]; in assay [18]; in assay [14]; with HGF (gene 3082)) was inactive.
